GLD-1 TGE inh = GLD-1-TGE RNA interaction inhibition (C. elegans) | AID 2280 | inhibition, % at 5.96 µM | Q17339 | purified GLD-1 + fluorescein TGE RNA, fluorescence polarization | hit rate 0.44% among 320,000;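 active = percent inhibition above a per-plate cutoff, the plate mean of test compounds plus 3 SD, cut at about 30% in these data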;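 note: 0% = DMSO wells with GLD-1 and probe and 100% = wells lacking GLD-1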
LANA DNA inh = KSHV C-LANA DNA binding inhibition. MBP-C-LANA/FAM-LBS DNA binding, fluorescence polarization. inhibition, % at 9 µM. hit rate 0.078% among 340,000. AID 504423;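 active = highest replicate inhibition at or above 60% at 9 µM, even if other replicates fall short; inactive = all replicates below 60% inhibition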;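 note: 0% = neutral control wells and 100% = 4 µM acridine orange control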
MCL1-BIM inh = MCL1-BIM-BH3 interaction inhibition (human) | hit rate 0.68% among 320,000 | GST-MCL1 / FITC-Bim-BH3 fluorescence polarization | Q07820 | inhibition, % at 10.9 µM;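 active = inhibition above the mean inhibition of all tested compounds plus 3 SD, set per campaign, cut at about 40% in these data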;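 note: 0% = DMSO wells and 100% = unlabeled Bim-BH3 peptide control; higher means more loss of mP so more displacement of Bim peptide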
BCLXL inh = blocks human Bcl-xL binding to Bim BH3 peptide | AID 2129 | Q07817 | inhibition, % at 10.9 µM | hit rate 0.7% among 320,000 | GST-Bcl-xL / FITC-Bim BH3 peptide fluorescence polarization;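 active = inhibition above the mean of all tested compounds plus 3 SD, cutoff set per campaign, cut at about 30% in these data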;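 note: 0% = DMSO wells and 100% = unlabeled Bim-BH3 peptide competitor; inhibitors lower millipolarization by displacing the labeled peptide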
Keap1 Nrf2 FP = Keap1-Nrf2 (human) interaction inhibition | Q14145 | hit rate 0.15% among 340,000 | inhibition, % at 9.4 µM | Keap1 Kelch-Nrf2 peptide fluorescence polarization, 1536-well; in the data active = inhibition above about 12%;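 note: human Keap1 Kelch domain with fluorescein labeled Nrf2 9mer peptide probe; 0% = neutral control wells and 100% = peptide positive control; higher means more block of Keap1 binding to Nrf2 peptide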
E coli Lon inh = inhibitors of E. coli Lon protease | P0A9M0 | purified E. coli Lon protease, fluorescence polarization | inhibition, % at 7.94 µM | hit rate 0.42% among 360,000 | AID 602123; in the data active = inhibition above about 13%, passing the limit was not always enough;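 note: 0% = enzyme with probe and DMSO and 100% = no enzyme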
Target sequence (P0A9M0 whole entry, looked up): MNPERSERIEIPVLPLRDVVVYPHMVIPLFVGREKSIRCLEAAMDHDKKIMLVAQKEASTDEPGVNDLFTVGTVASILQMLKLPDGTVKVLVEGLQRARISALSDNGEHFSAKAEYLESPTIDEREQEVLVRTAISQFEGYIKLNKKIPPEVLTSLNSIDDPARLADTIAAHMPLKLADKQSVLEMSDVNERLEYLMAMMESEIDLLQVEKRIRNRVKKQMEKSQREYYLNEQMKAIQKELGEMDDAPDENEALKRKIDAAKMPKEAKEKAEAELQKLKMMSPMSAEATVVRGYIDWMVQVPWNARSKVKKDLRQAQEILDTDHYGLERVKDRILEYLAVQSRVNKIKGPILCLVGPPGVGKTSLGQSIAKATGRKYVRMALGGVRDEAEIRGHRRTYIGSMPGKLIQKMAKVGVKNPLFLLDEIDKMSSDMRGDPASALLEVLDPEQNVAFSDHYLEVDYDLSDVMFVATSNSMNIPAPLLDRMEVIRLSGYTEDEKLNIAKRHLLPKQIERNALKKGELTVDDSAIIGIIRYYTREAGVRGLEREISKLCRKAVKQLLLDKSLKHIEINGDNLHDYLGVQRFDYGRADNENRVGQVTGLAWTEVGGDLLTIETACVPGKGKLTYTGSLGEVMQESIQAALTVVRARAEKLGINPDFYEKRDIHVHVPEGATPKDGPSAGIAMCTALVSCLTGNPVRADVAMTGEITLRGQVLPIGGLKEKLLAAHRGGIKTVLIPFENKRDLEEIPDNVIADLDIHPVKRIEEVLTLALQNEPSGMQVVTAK
Keap1 TSA = binders of human Keap1 Kelch domain | max delta Tm, degrees C | Keap1 Kelch thermal shift, delta Tm; hits give high values | shares compounds with Keap1 Nrf2 FP | AID 651823 | hit rate 8% among 400; in the data active = max delta Tm above about 0.48 degrees C
Sypro dye melt = dye artifact in Keap1 thermal shift counter-screen | AID 651858 | shares compounds with Keap1 Nrf2 FP | delta Tm, degrees C (concentration not given with the values) | 140 tested, under 10 active | Sypro Orange dye-only thermal melt, no protein, delta Tm; top dose 26 µM;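 active = at highest dose tested, delta Tm positive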
eLon confirm = confirmation of E. coli Lon protease inhibitors; purified E. coli Lon, fluorescence polarization; inhibition, % at 7.94 µM; AID 602230; hit rate 31% among 1,400; shares compounds with E coli Lon inh; in the data active = inhibition above about 16%;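 note: 0% = enzyme with probe and DMSO and 100% = no enzyme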
An asterisk follows results filed as active; / = no result given; + = active, no number. Most compounds without a hit are left out; they make up all but 1.3% or so of the library.

SMILES	GLD-1 TGE inh	LANA DNA inh	MCL1-BIM inh	BCLXL inh	Keap1 Nrf2 FP	E coli Lon inh	eLon confirm	others
COCCNC(=O)C1(C)CCN(C(=O)c2cc(C)n(C(C)(C)C)n2)C1 (stereo unspecified)	/	/	/	/	/	6	/
Cc1nnc(NC(=O)CSc2nnc(Cc3cccn3C)n2-c2ccccc2)s1	-6	0	-7	1	0	-1	/
CCc1ccc(/C=C2\Oc3cc(OS(C)(=O)=O)ccc3C2=O)cc1	2	-1	-2	-3	0	-11	/
CCCc1cc(=O)oc2cc(C)cc(OCC(=O)Nc3ccc(S(N)(=O)=O)cc3)c12	4	0	-3	0	-1	3	/
O=C1CCc2cc(S(=O)(=O)N3CCN(c4cccc(Cl)c4)CC3)ccc2N1	6	-3	-3	4	-1	-12	/
COc1ccc(OC)c(Nc2nc(NCCCN(C)C)nc(N)c2[N+](=O)[O-])c1	-1	-2	3	2	2	-1	/
COc1ccc(C)cc1N(C(=O)c1ccco1)C(C(=O)NC1CCCC1)c1ccc(N2CCOCC2)cc1 (stereo unspecified)	3	-1	5	2	-5	3	/
CCOC(=O)C1=C(C)OC(N)=C(C#N)C1c1cccc(C)c1 (stereo unspecified)	6	1	-14	2	-2	-8	/
O=C(O)c1ccc(N=Nc2c(O)[nH]c3ccc(Br)cc23)cc1	-3	1	-6	1	-5	-2	/
N=c1c(C(=O)NC2CCCC2)cc2c(=O)n3ccccc3nc2n1C1CCCCC1	1	17	3	7	17*	0	/	Keap1 TSA=-0.06
O=C1OCCN1CCNCc1cn(-c2ccc(F)cc2)nc1-c1ccccc1Cl	-3	1	8	5	-1	-4	/
CCn1cnc2cc(NCc3ccc(C)cc3)ccc21	-3	2	10	6	-4	117*	1
Cc1ccc(/C=C2/SC(=O)NC2=S)o1	/	31	/	/	25*	89*	107*	Keap1 TSA=0.73*
CCC(=O)NC(c1cc(Cl)c2ccccc2c1O)C1CC1 (stereo unspecified)	-4	2	-5	151*	2	21*	-6
O=C(CN1C(=O)COc2ccccc21)Nc1ccccc1F	6	-2	6	7	-9	2	/
Cc1ccc(NC(=O)CN2C(=O)NC3(CCCCCC3)C2=O)cc1Cl	-2	-1	-21	-5	20*	2	/	Keap1 TSA=-0.03
CCCc1nn2c(=O)cc(CSCC(=O)Nc3ccc(OC)cc3)nc2s1	-10	-1	4	7	-9	-14	/
CC(=Cc1ccccc1)C=C1SC(=S)N(CCCC(=O)Nc2ccc(C(=O)O)cc2)C1=O	/	/	/	/	/	-7	/
COC(=O)C1(CCSC)NC(c2ccccc2F)C2C(=O)N(c3ccc4c(c3)OCCO4)C(=O)C21 (stereo unspecified)	6	0	-10	-2	-6	-12	/
Cc1cc[n+](-c2[nH]c(=O)sc2/C=N/N=C(\[O-])c2ccccc2)cc1C	/	62*	/	/	43*	68*	125*	Keap1 TSA=-0.04
Cc1ccc(-c2cc(-c3ccc(F)cc3)c(C#N)c(N)n2)o1	21	7	31	23	7	-14	/
COc1ccc(Br)cc1CNCC1CCCO1 (stereo unspecified)	6	19	-2	11	36*	-9	/	Keap1 TSA=-0.18
O=C(O)c1csc(-c2ccc(Cl)cc2)n1	1	-1	2	5	-1	16*	-1
CCOC(=O)c1c(C)oc2c1c(C=NCCO)c(O)c1ccccc12	/	8	/	/	23*	25*	20*	Keap1 TSA=-0.18;Sypro dye melt=-29
Cc1ccc(S(=O)(=O)NCC(=O)OCC(=O)Nc2ccc3c(c2)OCCO3)cc1	5	27	-11	-7	32*	-3	/	Keap1 TSA=-0.16;Sypro dye melt=-22
SMILES	GLD-1 TGE inh	LANA DNA inh	MCL1-BIM inh	BCLXL inh	Keap1 Nrf2 FP	E coli Lon inh	eLon confirm	others
CCCN(CC(=O)Nc1cc(C)on1)CC(=O)Nc1ccccc1C	5	0	0	-6	1	60*	0
Nc1ccc2c(c1)-c1ccccc1S(=O)(=O)N2	19	9	38	29	-2	17*	-13
CC1CCN(c2ccc3c(c2)S(=O)(=O)c2ccccc2C3=O)CC1	-30	24	-50	-23	21*	-181	/	Keap1 TSA=0.32
O=C(C[C@H]1C/C=C\CC[C@H](Cc2ccc(F)cc2)C(=O)OC[C@H]2CCCN2C1=O)N[C@@H](CO)Cc1ccccc1	2	-1	/	/	6	40*	5
Nc1nc(SCC(=O)Nc2cc(C(F)(F)F)ccc2N2CCOCC2)n[nH]1	6	0	0	0	14*	1	/	Keap1 TSA=-0.07;Sypro dye melt=-27
COc1cccc2c1C(=O)c1c(O)c3c(c(O)c1C2=O)CC(O)(C(C)=O)CC3OC1CC(N(C)C)C(O)C(C)O1 (stereo unspecified)	/	117*	/	/	+	+	+	Keap1 TSA=-0.12
CC(C)N1CC=C2C(C#N)=C(N)C(C#N)(C#N)C(c3ccccc3)C2C1 (stereo unspecified)	93*	33	128*	117*	12*	53*	20*	Keap1 TSA=-0.09;Sypro dye melt=-30
CCN1CCN(S(=O)(=O)c2ccc(Cl)c(C(=O)NC3CCC(C)CC3)c2)CC1 (stereo unspecified)	1	13	2	5	29*	-2	/	Keap1 TSA=-0.09;Sypro dye melt=-25
Cc1ccc(NC(=O)c2cc(-c3ccc(C)o3)nc3ccccc23)cc1	5	1	13	8	-2	-12	/
Cn1c(C(=O)N2CCOCC2)cc2c(=O)n3ccccc3nc21	2	0	8	2	-5	17	/
Cc1nc(C(=O)NCCC(C)C)sc1C1(C)CC(c2ccccc2)=NO1 (stereo unspecified)	3	0	3	2	-4	-4	/
O=C(COc1ccccc1Cl)NCCCNC(=O)c1cccnc1	7	-1	-4	1	2	-1	/
C/C=C/C=C/C(=O)N1CC2(CC(c3cccc(NC(=O)/C=C/C)c3)=NO2)C[C@@H]1C(N)=O (stereo partly specified)	-8	0	2	-1	-12	13	/
O=C(Nc1ccc(NC(=O)C2CCCCC2)nc1)c1cccs1	3	1	7	5	1	-2	/
COc1ccc(NC(=O)Cn2nnc(-c3ccccc3)c2COc2ccc3ccccc3c2)cn1	/	/	/	/	/	-3	/
COc1ccc(Br)cc1C1=CC(=O)C[C@H](c2ccc(F)cc2)C1	/	/	/	/	/	4	/
Cc1ccccc1N=Cc1c(O)n(-c2nccs2)c(=O)c2ccccc12	2	0	10	8	-1	1	/
N#CC1=C(N)Oc2ccc3ccc(O)cc3c2C1c1ccsc1 (stereo unspecified)	/	87*	/	/	17*	+	+	Keap1 TSA=-0.12
COC(=O)c1c(C(=O)OC)c(-c2ccccc2)n2c1CCC2	-3	-1	8	1	-3	2	/
